These sequences were tested against GPR176 (assay: pooled miR-30 sensor sort-seq; sequence = guide strand). Settings: shRNA.

Compared with TATGATGACCTTCTTCTTCTGG, TTGCTGTTTCGGGTCTCTGAGA is lower in sensor-assay potency score (higher = more potent): 0.194 for the first, -1.55 for the second.

Compared with TAGAGGACTGAGTAGTACCTGT, TTGAACACGGTTGTGCGGCAAG is lower in sensor-assay potency score (higher = more potent): -0.351 for the first, -0.817 for the second.

With TTTTTAATGAACCTGTTGGTGA the sensor-assay potency score (higher = more potent) was -0.59.

The sequences below were run against GPR20 in the same assay as above. Settings: shRNA.

First: TACCAGTAGATCGGTCACCACC
Second: TAGACGATGGGGTCCATGCAGC
The sensor-assay potency score (higher = more potent) of the first is lower: -1.53 for the first, -0.856 for the second.

Going from TAGTACACAGCGAAGCGCGTGG to TAGATCGGTCACCACCAGGTTG, the sensor-assay potency score (higher = more potent) falls from 0.127 to -0.8.

Going from TAGACCACGAGGCTCGTGTGGT to TGCATGTTGAGGAAGTAACCGA, the sensor-assay potency score (higher = more potent) rises from -1.11 to -0.614.

Going from AAACACGCTGATGACCAGCAGG to ATGGTGTAGATGACTGAGGGTG, the sensor-assay potency score (higher = more potent) falls from -1.04 to -1.26.

Going from TAGCGGTCCACGCAGATGCAGG to TTGGAGCTCCTGTGCATGCTGA, the sensor-assay potency score (higher = more potent) rises from -1.47 to -0.983.

Compared with TTGATGGTGTAGATGACTGAGG, TGGTGTAGATGACTGAGGGTGT is higher in sensor-assay potency score (higher = more potent): -1.03 for the first, -0.513 for the second.

The sequences below were run against GPR35 in the same assay as above. Settings: shRNA.

First: TGTAGTAGTAGCAGATGGCGTC
Second: TTGGCATCTGAGAGCTTGCTGG
The sensor-assay potency score (higher = more potent) of the first is higher: 0.146 for the first, -1.04 for the second.

Compared with TAGGCGTAGAAGCCCAGCTTGA, TAGAAGCCCAGCTTGATCGCTG is higher in sensor-assay potency score (higher = more potent): -1.67 for the first, 0.371 for the second.

Compared with TAGCAGATGGCGTCCAGGCAGC, ATGGAGTTGAAATTGTGCCGGG is higher in sensor-assay potency score (higher = more potent): -1.38 for the first, -0.394 for the second.

First: TTGGCCATGTAGTAGTAGCAGA
Second: TGGAGTTGAAATTGTGCCGGGT
The sensor-assay potency score (higher = more potent) of the first is lower: -0.948 for the first, 0.0323 for the second.

First: TTGCTGGTTATGTACAGGGCGC
Second: TTTGTGGGCCTTAGCACTGGGA
The sensor-assay potency score (higher = more potent) of the first is lower: -1.43 for the first, -1.13 for the second.

Going from ATGTAGTAGTAGCAGATGGCGT to TTTTGTGGGCCTTAGCACTGGG, the sensor-assay potency score (higher = more potent) rises from -1.53 to -0.0303.

What follows are sequences tested against GPR3 in the same assay as above. Settings: shRNA.

Going from TCTGAGTAGAACACTGACCACC to TTGGAAGAGGAACAGCAGCAGC, the sensor-assay potency score (higher = more potent) falls from -0.825 to -1.16.

First: TTGTCTCTGAATAGTAGGTGAG
Second: TAAATAGACACTGTCTTTGTAT
The sensor-assay potency score (higher = more potent) of the first is lower: -1.17 for the first, 0.00652 for the second.

First: TATATGTGCATATATAATCTTT
Second: TAGAGCTGCAGCATGATGCCAA
The sensor-assay potency score (higher = more potent) of the first is lower: -0.621 for the first, -0.00504 for the second.

First: TAGAACTCCAGAACCAGCTGGG
Second: TAGCTCAGAAATTCAAACGTAA
The sensor-assay potency score (higher = more potent) of the first is higher: 0.254 for the first, 0.128 for the second.

Going from TGACTAATCTCTCTGACTCTTT to TTGTACAGAGAAAGGTAGCGGT, the sensor-assay potency score (higher = more potent) rises from -0.512 to 0.0257.

TAGGGATCTGAACAGAACCTTG showed a sensor-assay potency score (higher = more potent) of -1.54.

— the OligoGym collection
